Nrf2 block: Nrf2 pathway inhibition; A549 ARE-Fluc reporter, luciferase luminescence, 18-24 h; Potency, µM (titrated, usually from 46 µM), inactives show top-dose activity change, negative = inhibition, actives largely listed as inhibitors; 360,000 compounds, 2.1% hits; AID 504444; further: potency means the concentration at half of the fitted maximal effect; on the % scale 0 is the no-effect control and ±100 the full control effect; nearly all actives have a fitted effect of over 60% in size
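In this cell-based qHTS, ARE-driven firefly luciferase in A549 cells reports Nrf2 activity; the luminescent signal after BugLite lysis is the measured value, with a prior CellTiter-Fluor read for cell health.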
LDHA inh: inhibitors of human lactate dehydrogenase A; 480,000 compounds, 0.15% hits; activity change, % (values are at about 110 or 230 µM); P00338; purified LDHA, NADH/diaphorase-resazurin fluorescence; hits give low values; in the data active means activity change below about -30%; inconclusive means mostly about -25% to -30%;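 further: plate controls were DMSO wells for no effect and wells without enzyme for full effect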
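Enzyme activity of human lactate dehydrogenase 5 (2 nM; 0.06 mM NADH, 0.2 mM pyruvate, 5 min, RT) is measured via a resazurin/diaphorase fluorescence readout of residual NADH.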
Nrf2 activator: Nrf2 pathway activation. AREc32 ARE-luciferase reporter (MCF7-derived line), luminescence, 24 h. Potency, µM (highest dose often 46.1 µM), inactives show at the top dose activation, actives largely listed as activators. 410,000 compounds, 0.31% hits. AID 624171; further: potency means the concentration at half of the fitted maximal effect; % of control where 0% means no effect; nearly all actives have a fitted effect of over 65% in size
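Steps: seed AREc32_Fluc cells (1000/well, 5% FBS OPTI-MEM); incubate overnight at 37 deg C; add 23 nL compound; incubate 24 hr; add Steady-Glo; hold 30 min RT; read luminescence.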
mIDH1 inhibitor: blocks human mutant IDH1 R132H enzyme. O75874. Potency, µM (series often up to 76.6 µM), without a hit: top-dose activity change, negative = inhibition, hits mostly inhibitors. IDH1-R132H enzyme, NADPH consumption, diaphorase/resazurin fluorescence. 390,000 compounds, 0.093% hits; further: potency means the concentration at half of the fitted maximal effect; on the % scale 0 is the no-effect control and ±100 the full control effect; nearly all actives have a fitted effect of over 65% in size
Target sequence (O75874 whole entry R132H, stated change not applied): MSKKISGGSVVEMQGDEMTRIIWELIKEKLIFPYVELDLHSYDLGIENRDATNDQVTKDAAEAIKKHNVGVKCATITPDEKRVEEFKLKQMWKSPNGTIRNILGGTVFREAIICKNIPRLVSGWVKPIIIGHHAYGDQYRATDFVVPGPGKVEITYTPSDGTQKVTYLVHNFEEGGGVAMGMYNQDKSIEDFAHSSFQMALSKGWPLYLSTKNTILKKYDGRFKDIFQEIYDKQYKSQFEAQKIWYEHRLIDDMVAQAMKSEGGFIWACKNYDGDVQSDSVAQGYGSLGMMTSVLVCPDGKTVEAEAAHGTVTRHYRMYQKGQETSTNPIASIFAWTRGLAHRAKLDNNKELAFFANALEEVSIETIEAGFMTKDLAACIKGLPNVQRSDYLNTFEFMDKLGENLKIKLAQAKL
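IDH1-R132H (0.5 ug/mL dispensed) in pH 7.5 Tris buffer was preincubated 30 min with compound, then given a substrate mix of 0.016 mM NADPH and 2 mM alpha-KG for 80 min at room temperature; remaining NADPH was read by diaphorase/resazurin fluorescence.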
A549 tox: kills or reduces viability of A549 cells in Nrf2 counter-screen; A549 ARE-Fluc cells, CellTiter-Fluor viability, 18-24 h; 390,000 compounds, 0.16% hits; Potency, µM (top dose mostly 46 µM), for the others: at the highest dose activity change, negative = cytotoxicity, actives largely listed as inhibitors; further: potency means the concentration at half of the fitted maximal effect; on the % scale 0 is the no-effect control and ±100 the full control effect
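A549 ARE-Fluc cells in 5% FBS OPTI-MEM, 5000 cells/well, rested 2 h then exposed to compounds in concentration-response for 18-24 h at 37 °C. Viability by CellTiter-Fluor fluorescence (Ex 405/Em 525) after 30 min; luciferase luminescence (BugLite, 15 min, RT) read afterwards.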
ALOX12 inh: inhibitors of human 12S-lipoxygenase ALOX12 | purified 12hLO, xylenol orange hydroperoxide absorbance | P18054 | 580,000 compounds, 1.1% hits | Potency, µM (series often up to 108 µM), for the others: at the top dose activity change, negative = inhibition, hits mostly inhibitors; further: potency means the concentration at half of the fitted maximal effect; on the % scale 0 is the no-effect control and ±100 the full control effect
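Purified human 12hLO at 150 nM in 25 mM Hepes, 0.01% Triton X-100, pH 7.0, preincubated 15 min at room temperature with compound. Reaction started with 40 uM arachidonic acid, 30 min at room temperature. Hydroperoxide measured by Fe-xylenol orange, 573/405 nm absorbance ratio.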
* = called active by the depositor; ? = inconclusive; · = no result shown; [ ] = remark or other dose. Most compounds without a hit are left out; they make up all but 2.7% or so of the library. Unless noted, the call rests on the fitted dose curve; in most records, active means well fitted curve in the direction sought with a large enough effect; inconclusive means small, poorly fitted or top-dose-only effect, or another doubt; inactive means no such curve, though single readings can be large; an effect the other way counts as inactive or inconclusive.

SMILES	Nrf2 block	LDHA inh	Nrf2 activator	mIDH1 inhibitor	A549 tox	ALOX12 inh
CC(CCc1ccco1)NC(=O)c1ccccc1F (stereo not given)	·	-7	·	·	·	-1%
Cc1cccc(NC(=S)NC(=O)C(c2ccccc2)c2ccccc2)n1	?	-3	0%	1%	-18%	12%
Cc1ccc2c(CSc3nnc(NC4CC4)s3)cc(=O)oc2c1	·	6	·	·	·	?
Cc1ccc(-c2c(C)n3c4c(=O)n(C)c(=O)n(C)c4nc3n2CCCO)cc1	18µM*	0	-1%	-14%	-13%	-27%
S=c1[nH]cnc2scc(-c3ccc(Cl)cc3)c12	?	-7	0%	0%	-9%	8%
CCOC(=O)N1CC=C2C(C#N)=C(N)C(C#N)(C#N)[C@H](c3ccccc3OCC)[C@H]2C1	16µM*	6	8%	-20%	?	-9%
CCCCn1nc(C(=O)Nc2cc(C)ccc2OC)c2ccccc2c1=O	·	9	·	·	·	-22%
CCOC(=O)C(CC)Oc1ccc2c(=O)c(Oc3ccccc3Br)coc2c1 (stereo not given)	·	-31*	·	·	·	?
O=C1NC2c3ccccc3CC2O1 (stereo not given)	17%	0	0%	-7%	0%	-2%
COc1cccc(Cn2nc(SC)c(S(=O)(=O)c3ccccc3)c2N(C(C)=O)C(C)=O)c1	-15%	-5	-1%	-3%	-5%	-25%
Cc1ccc(-n2nnnc2SCn2nnc3ccccc3c2=O)c(C)c1	9.2µM*	-6	2%	5%	?	2%
Cn1nc(C(=O)NCc2ccccn2)c2ccccc2c1=O	5.8µM*	-1	5%	-3%	-5%	-1%
O=C(NC1CCCCC1)C(c1ccccc1)N(Cc1ccco1)C(=O)c1csnn1 (stereo not given)	4%	-3	0%	-4%	-18%	-27%
CCOc1ccccc1NC(=O)c1cc(-c2ccco2)nc2ccccc12	·	-1	·	·	·	11µM*
O=S(=O)(c1ccc2oc3ccccc3c2c1)N1CCCC1	-16%	1	0%	-2%	-1%	12%
c1ccc(N2CCN(c3c4c(nc5ncnn35)CCC4)CC2)cc1	12µM*	4	0%	0%	-14%	-11%
COc1ccc(NC(=O)c2nc3ccccc3nc2OC)cc1OC	·	-4	·	·	·	4%
CCCOc1ccc(/C=C(/C#N)c2nc3ccccc3[nH]2)cc1OC	·	6	·	·	·	?
CS(=O)(=O)N1CCCC(c2nc3ccccc3o2)C1 (stereo not given)	·	18	·	·	·	26%
COc1ccc(NC(=O)c2ccccc2[N+](=O)[O-])cc1	?	-2	0%	0%	-1%	-9%
C/C=C/C(=O)OCC(=O)c1ccc(Br)s1	·	-11	·	·	·	?
CC(=O)Nc1ccc(Sc2ncccn2)cc1	·	1	·	·	·	-35%
Cc1ccc(NS(=O)(=O)c2cccc(C(=O)NC3CC3)c2)c(C)c1	?	-2	-1%	-1%	1%	41%
Clc1ccc2nc(-c3ccco3)c(Cc3ccsc3)n2c1	·	6	11µM*	·	·	?
O=C(NCc1ccccc1)c1nc(S(=O)(=O)Cc2ccc(F)cc2)ncc1Cl	26µM*	0	-6%	29%	?	?
SMILES	Nrf2 block	LDHA inh	Nrf2 activator	mIDH1 inhibitor	A549 tox	ALOX12 inh
C=CCNC(=S)NC(=O)c1ccc(C)c(Br)c1	?	-3	5%	6%	8%	35µM*
O=C(Nc1cc(Cl)ccc1Cl)c1ccco1	3%	-1	13µM*	8%	7%	4%
Cc1cccc(NC(=O)C(=O)NNC(=O)c2ccc(C(C)(C)C)cc2)c1	?	-3	2%	-2%	6.5µM*	-5%
CC(C)(C)N1CC(c2nc3ccccc3n2Cc2cccc3ccccc23)CC1=O (stereo not given)	·	4	·	·	·	?
Cc1oc(-c2cccs2)nc1CC(=O)NCc1ccc2c(c1)OCO2	·	-5	·	·	·	?
Cc1ccc(C)c(C(=O)N2CCC3(CC2)NC(=O)N(c2cccc(F)c2)N3)c1	·	·	·	·	·	2.2µM*
CC(C)CCC(CCNCc1ccco1)c1ccco1 (stereo not given)	·	1	·	·	·	0.45µM*
CCCCNc1c(-c2ccc(OC)c(SC3CCCCC3)c2)nc2ccc(C)cn12	18µM*	3	-6%	2%	?	?
O=[N+]([O-])c1ccc(/C=N/N=C/c2ccc([N+](=O)[O-])o2)o1	?	13	4µM*	2%	21µM*	-2%
Cc1nn2c(c1-c1ccccc1C(C)C)N(CCC(C)C)CCC2	·	·	·	·	·	50µM*
COCCNC(=O)c1ccc2c(c1)N(Cc1ccc(C(F)(F)F)cc1)C(=O)c1ccccc1S2	?	3	0%	-4%	-14%	0%
Cc1ccc(C(=O)c2sc(Nc3cccc(Cl)c3C)nc2N)cc1	·	3	·	·	·	28µM*
CC(C)CN1C(=O)C(=O)N(CC(=O)Nc2cc(Cl)ccc2Oc2ccccc2)C1=O	23µM*	-12	3%	-4%	?	-3%
Cc1oc(-c2ccccc2)nc1CC(=O)NCCc1ccccc1	·	-2	·	·	·	30%
Cc1cc(C)c(C(=O)/C=C/c2ccc3c(c2)OCO3)c(=O)[nH]1	?	2	0%	9%	-14%	-8%
C=CCN1c2ccccc2[C@]23C[C@@H](C(=O)OC)N(C(=O)c4ccc(Br)cc4)C2=NC(C(=O)OC)=C(C(=O)OC)[C@H]13	?	-3	0%	-12%	?	5%
Cc1nn(-c2ccccc2)cc1C(c1c(N)[nH]c(=S)[nH]c1=O)c1c(N)[nH]c(=S)[nH]c1=O	1%	-3	0%	3%	12%	6.3µM*
O=C(OCc1ccc(F)cc1)c1ccc2c(c1)-c1ccccc1C2=O	-14%	-5	6%	1%	-2%	13%
Cc1cccc2c1NC(=O)C21CC(=O)Nc2c1cnn2-c1ccccc1 (stereo not given)	·	6	·	·	·	-27%
CC(=O)c1sc(N/N=C/c2cccc(O)c2)nc1C	11%	-10	29%	-7%	-2%	15%
COCC1CN(C2CCC2)CC12CCN(C(=O)Cc1ccccc1F)CC2 (stereo not given)	·	·	·	·	·	12%
Cc1ccc(NC2(c3nnnn3-c3ccc(C(C)C)cc3)CCCC2)cc1	·	0	·	·	·	3%
CCCc1c(C(=O)Nc2ccc(F)cc2F)cnn1-c1ccccc1	19%	0	9%	15%	0%	-1%
CSc1ncccc1C(=O)Nc1cccc(S(=O)(=O)N(C)c2ccccc2)c1	12µM*	-4	1%	-10%	-20%	-21%
CCCn1c2c(c(O)c(C(=O)Nc3nccs3)c1=O)CCCC2	?	-2	3%	-12%	-2%	17%
CN1CCN(CCCNCc2cn(CCC#N)c3ccccc23)CC1	3%	-40*	0%	3%	-2%	0%
